# This is a sample that favours compounds with a hit; in the whole collection about 4.6% have one here.
# tim10-1 inh – tim10-1 yeast growth inhibition; S. cerevisiae tim10-1 ts strain growth, BacTiter-Glo, 24 h; inhibition, % at 20 µM; AID 463190; hit rate 2.2% among 330,000;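 active = inhibition of at least 40%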;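 also: mutant grown at 25 °C; 0% = DMSO wells with yeast and 100% = wells holding no yeast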
# TIM10 inh – inhibits growth of TIM10 yeast strain | S. cerevisiae TIM10 strain growth, BacTiter-Glo luminescence, 24 h | inhibition, % at 10 µM | hit rate 1.4% among 330,000;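 active = inhibition of 40% or more at the single tested concentration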;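 also: wild-type TIM10 isogenic control strain grown at permissive 25 °C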
# PfHsp90 yeast 2 – inhibits growth of yeast expressing Plasmodium falciparum Hsp90; S. cerevisiae expressing PfHsp90, BacTiter-Glo ATP, 48 h; yeast lacking PDR1 and PDR3 efflux regulators; inhibition, % at 9.4 µM; hit rate 0.32% among 310,000;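 active = every replicate shows inhibition above about 80%, whatever the replicate mean, limit read from the data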;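 also: 0% = DMSO neutral controls and 100% = 20 µM radicicol positive controls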
# tim23-1 inh – inhibits growth of tim23-1 mutant yeast. S. cerevisiae tim23-1 growth, BacTiter-Glo luminescence, 24 h. inhibition, % at 20 µM. hit rate 1.3% among 330,000. AID 463212;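 active = growth inhibition of the mutant yeast at or above 50%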;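 also: temperature-sensitive mutant grown at 25 °C; plate controls were DMSO-treated mutant yeast for no effect and medium wells lacking yeast for full effect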
# NLRP3 yeast inh – NALP3 inhibition in yeast; hit rate 0.39% among 330,000; Yeast reconstituted NLRP3/ASC/caspase-1, beta-gal luminescence, 24 h; AID 2825; inhibition, % at 10 µM;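 active = inhibition of 50% or more; inactive = inhibition below 50%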;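 also: plate controls were induced DMSO wells for no effect and uninduced yeast grown without galactose for full effect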
# SKKanGAS inh – inhibitors of SKKanGAS S. pyogenes growth in kanamycin (SK-promoter or general growth effect); BacTiter-Glo, 6 h; inhibition, % at 7.5 µM; AID 1662; hit rate 1.3% among 300,000;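 active = mean replicate score, as percent of positive control median, at least 50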;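 also: strain carries kanamycin resistance gene driven by streptokinase promoter and grows in 40 µg/ml kanamycin; loss of luminescence reflects streptokinase promoter inhibition or plain growth inhibition; 0% = median of DMSO wells and 100% = positive control at its reference dose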
# Numbers without * were called inactive; nt = not tested or not shown.
SMILES,tim10-1 inh,TIM10 inh,PfHsp90 yeast 2,tim23-1 inh,NLRP3 yeast inh,SKKanGAS inh
Cc1ccc(O)c(-c2cc(-c3cccc(Br)c3)n[nH]2)c1,-62.2,32.9,105.0*,5.3,4.7,100.3*
CCOC(=O)c1ccc(NC(=S)Nc2cccc(N)n2)cc1,0.0,11.9,-10.8,9.1,17.7,58.3*
COc1cccc(NC(=O)CSc2nc3ccccc3cc2Cc2ccccc2)c1,15.1,8.6,12.2,0.1,12.7,34.3
CCCOc1ccc(C(=O)NNC(=S)NC(=O)CC)cc1,2.4,-46.3,74.2,-26.1,26.6,105.9*
CCN1C(=O)/C(=C\c2ccc(-c3cccc(C(=O)OC)c3)o2)SC1=Nc1ccc(C(=O)O)cc1,6.8,0.4,nt,-12.0,9.4,46.3
S=C1Nc2ccccc2Sc2ccc(Cl)cc21,7.4,33.0,-4.9,24.2,39.6,69.4*
Cc1ncc(N=Nc2ccccc2Cl)c(-c2ccccc2)n1,6.5,-12.8,-2.3,37.7,9.8,30.5
Cc1csc2ncnc(N3CCN(C(=S)Nc4ccc(C(F)(F)F)cc4)CC3)c12,27.6,23.1,-21.5,21.0,18.2,14.9
C/C(=N\N=C(/N)SC1CC(=O)N(c2ccc(Br)cc2)C1=O)c1cccs1 (configuration not stated),16.0,19.7,-21.9,41.7,17.8,98.3*
Cc1ccc(NC2=C/C(=N/S(=O)(=O)c3cccs3)c3ccccc3C2=O)cc1,37.0,19.5,20.4,20.6,19.8,88.7*
CC(NC(=O)Nc1ccc([N+](=O)[O-])cc1)C(c1cccs1)N1CCCC1 (configuration not stated),19.3,22.0,-27.6,12.5,15.7,-1.0
COc1ccc(CNC(=O)c2ccc(CS(=O)(=O)Cc3ccccc3F)o2)cc1,2.3,-4.1,-8.4,7.4,5.8,-5.7
CCCCOc1ccc(-c2c(C#N)c(N)nc(SCC(N)=O)c2C#N)cc1,-5.3,5.5,nt,-2.7,27.5,89.6*
CC(C)(CNC(=O)c1cccc(F)c1)CNC(=O)c1cccc(F)c1,30.6,21.4,9.6,16.0,-1.7,-4.9
COc1ccc(NC(=S)NC(NC(=O)c2ccc(Cl)cc2Cl)C(Cl)(Cl)Cl)c([N+](=O)[O-])c1 (configuration not stated),1.9,8.2,-11.8,-5.4,27.0,50.0*
O=C(ONC(=O)C1C2C=CC(C2)C1C(=O)NOC(=O)c1ccccc1)c1ccccc1 (configuration not stated),nt,nt,-2.5,nt,nt,nt
CC1CCN(C(=O)c2cc(F)c(F)cc2Cl)CC1,22.6,-6.6,-29.5,8.1,-6.1,17.6
CCn1c(NC(=O)c2cccc(Cn3cc(Cl)cn3)c2)nc2ccccc21,31.1,26.9,-4.5,21.0,21.8,84.6*
C/C(N)=C(/C#N)C(=O)COC(=O)c1cc(-c2ccc(Br)cc2)nc2ccccc12,nt,nt,4.3,nt,nt,70.1*
O=C(Oc1ccc(/C=N/Nc2nc(N3CCCCC3)nc(N3CCCCC3)n2)cc1)c1ccco1,-29.6,-22.0,2.2,-7.1,10.2,14.1
CCOC1(OCC)N=C(N)C2(C#N)C(c3cccc(C)c3)C12C#N (configuration not stated),1.9,7.7,16.7,2.6,-5.5,-4.8
CCN(CC)c1ccc(-c2nn3c(-c4ccccc4OC)nnc3s2)cc1,34.6,35.0,2.6,41.3,16.4,55.9*
O=C(N/N=C/c1cc([N+](=O)[O-])ccc1O)c1cccc2ccccc12,31.8,-3.0,18.8,19.3,6.3,94.5*
O=C(COC(=O)c1cccs1)Nc1cccc(Cl)c1,-14.4,-31.2,-49.8,12.6,6.8,nt
Cc1c(Cc2ccccc2)sc(/N=C/c2ccc3ccccc3c2)c1C(N)=O,nt,nt,-26.5,nt,nt,nt
Cc1ccc(NC(=S)NC2CCCC2)cc1C,9.5,-22.4,6.5,21.3,7.3,-17.5
Nc1ccc(-n2cnc3cc([N+](=O)[O-])ccc32)cc1,10.3,7.5,-0.7,11.1,33.8,0.9
O=C(NC(=S)Nc1ccc(Cl)cn1)C(c1ccccc1)c1ccccc1,20.0,27.2,nt,7.6,35.9,76.9*
COc1ccc(C(=O)NC(=S)NNC(=O)c2ccncc2)cc1Br,20.2,16.7,6.3,24.0,6.8,nt
CC(=O)NNC(=S)NC(=O)C(c1ccccc1)c1ccccc1,36.0,24.7,10.0,0.4,28.3,61.3*
